Source: PubChem BioAssay
TrxR1 substrate: substrates of rat thioredoxin reductase 1 | AID 588456 | 390,000 tested, 0.01% active | Potency, µM (titrated, usually from 114 µM) | purified TrxR1 substrate turnover, NADPH consumption readout | O89049; note: nearly all actives have a fitted effect of over 50% in size
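Rat TrxR1, dispensed at 90 nM, was prereduced with 400 uM NADPH (final) for 5 min at ~22 deg C, then incubated with compound 15 min before 400 uM selenite. A first-read NADPH fluorescence drop versus no-compound background flagged substrates.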
IDH1 R132H inh: human IDH1 R132H inhibition; IDH1-R132H enzyme, NADPH consumption, diaphorase/resazurin fluorescence; AID 602179; Potency, µM (highest dose often 76.6 µM), most hits filed as inhibitors; 390,000 tested, 0.093% active; O75874; note: nearly all actives have a fitted effect of over 65% in size
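IDH1-R132H (0.5 ug/mL dispensed) in pH 7.5 Tris buffer was preincubated 30 min with compound, then given a substrate mix of 0.016 mM NADPH and 2 mM alpha-KG for 80 min at room temperature; remaining NADPH was read by diaphorase/resazurin fluorescence.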
VDR inh: inhibitors of human vitamin D receptor. P11473. VDR-SRC2-3 peptide fluorescence polarization, 2 h. Potency, µM, hits mostly inhibitors. 400,000 tested, 0.93% active
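Reagent solutions, kept cold and dark, are dispensed first; compounds are then pinned in at 23 nl, plates briefly spun, and incubated 2 h at ambient temperature. Inhibition of VDR–SRC2-3 peptide binding is read by fluorescence polarization.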
rTrxR1 inhibitor: rat TrxR1 inhibition | O89049 | recombinant rTrxR1, NADPH fluorescence consumption, selenite substrate | Potency, µM (series often up to 114 µM), actives largely listed as inhibitors | 390,000 tested, 1% active | AID 588453; note: nearly all actives have a fitted effect of over 65% in size
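Rat TrxR1 (90 nM in the dispensed reagent) was pre-reduced with 400 uM NADPH for 5 min at room temperature, then incubated with compound for 15 min. After 400 uM selenite was added, NADPH fluorescence (Ex 340/Em 450 nm) was followed for 8 min.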
Sfp PPTase inh: Sfp phosphopantetheinyl transferase inhibition. Q9F4F7. Biochemical Sfp PPTase activity, qHTS. Potency, µM, most hits filed as inhibitors. 310,000 tested, 3.5% active. AID 1490;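 note: the enzyme is Sfp with the accession as filed and its product quenches rhodamine fluorescence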
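Reaction rates are the 30-min fluorescence difference (ex 525, em 598 nm) in wells containing 15 nM Sfp, 5 uM rhodamine-CoA and 12.5 uM BHQ-2-YbbR at pH 7.6 with 10 mM MgCl2.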
PLK1 PBD inh: PLK1 (human) polo-box domain binding inhibition; AID 720504; Potency, µM, actives largely listed as inhibitors; Plk1 PBD binding of FITC phosphopeptide, fluorescence polarization; 360,000 tested, 2.8% active; note: series mostly up to about 57 µM; nearly all actives have a fitted effect of over 65% in size
Target sequence (P53350 whole entry, looked up, the tested form may be a part): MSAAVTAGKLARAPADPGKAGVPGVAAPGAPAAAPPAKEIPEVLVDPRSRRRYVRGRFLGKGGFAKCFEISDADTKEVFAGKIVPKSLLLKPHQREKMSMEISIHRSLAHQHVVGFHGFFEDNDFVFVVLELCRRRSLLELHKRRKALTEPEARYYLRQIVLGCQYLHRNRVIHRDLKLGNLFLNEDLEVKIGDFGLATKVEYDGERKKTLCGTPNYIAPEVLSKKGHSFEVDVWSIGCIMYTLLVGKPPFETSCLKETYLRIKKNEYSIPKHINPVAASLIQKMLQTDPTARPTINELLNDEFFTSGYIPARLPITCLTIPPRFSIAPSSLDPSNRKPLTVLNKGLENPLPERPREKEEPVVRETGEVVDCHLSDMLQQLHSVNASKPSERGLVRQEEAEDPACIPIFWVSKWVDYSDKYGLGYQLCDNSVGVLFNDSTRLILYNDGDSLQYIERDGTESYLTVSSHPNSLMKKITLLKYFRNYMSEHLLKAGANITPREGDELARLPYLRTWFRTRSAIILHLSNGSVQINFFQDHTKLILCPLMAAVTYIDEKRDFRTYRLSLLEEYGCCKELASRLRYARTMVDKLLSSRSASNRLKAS
A number is an active result; i = inactive; ? = inconclusive; nt = no result shown; ! = not confirmed by another sample; [ ] = remark or other dose. In the library only some 5.2% were active in any assay of this set; here they are far more common. Calls come from the whole dose curve; as a rule, active = well fitted curve in the direction sought with a large enough effect; inconclusive = small, poorly fitted or top-dose-only effect, or another doubt; inactive = no such curve, though single readings can be large; an effect the other way counts as inactive or inconclusive.

SMILES	TrxR1 substrate	IDH1 R132H inh	VDR inh	rTrxR1 inhibitor	Sfp PPTase inh	PLK1 PBD inh
COC(=O)c1sccc1NC(=O)c1cccc(Cl)c1	i	i	i	i	nt	i
COc1ccc(C(=O)/C=C/c2cn(CC(O)CN3CCc4ccccc43)c3ccccc23)cc1 (configuration not stated)	i	i	i	i	nt	nt
CSc1cccc(NC(=O)c2c(Cl)cnn2C)c1	i	i	i	i	i	i
O=C(CCl)c1ccc2c(c1)CCCC2	i	nt	nt	?	nt	nt
Cc1ccc(C(C)NC(=O)/C(C#N)=C\c2c(C)[nH]c3ccccc23)cc1 (configuration not stated)	i	i	?	i	i	24µM
NC(=O)c1cc(S(=O)(=O)N2CCOCC2)ccc1Sc1ccccc1N	i	i	i	i	nt	15µM
O=C(CCC(=O)N/N=C/c1ccc(Br)s1)NCc1ccccc1	i	i	i	i	i	i
COC(=O)CCS(=O)(=O)c1nc(-c2ccccc2)cc(C(F)(F)F)n1	i	i	20µM	18µM	i	21µM
c1csc(C2Nc3cccc4cccc(c34)N2)c1	i	i	?	?	?	29.9µM
O=C(c1ccco1)N(c1ccccn1)c1ccccn1	i	i	i	i	i	i
O=C(O)CSCC(=O)N1CCN(S(=O)(=O)c2ccccc2)CC1	i	i	i	i	i	i
Cc1ccc(NC(=O)CC2Nc3cc(C)c(C)cc3NC2=O)c(C)c1 (configuration not stated)	i	i	i	i	nt	nt
COC(=O)c1ccc(N2C(=O)CC(Sc3n[nH]c(C)n3)C2=O)cc1 (configuration not stated)	i	i	i	13µM	?	3.4µM
CC(C)(C)C1CCC(=NNc2nc3ccccc3[nH]2)CC1 (configuration not stated)	i	i	i	i	i	i
COc1ccc2c(c1)Cc1sc(NC(=O)c3ccccc3)nc1-2	i	i	i	i	50µM	i
CCCCCCCc1c(C#N)c(N)[nH]c(=S)c1C#N	i	i	?	?	i	24µM
Nn1c(-c2ccco2)n[nH]c1=S	i	i	i	i	56µM	i
Cc1ccc(C(=S)N2CCCCCC2)cc1	i	i	?	i	45µM	?
O=S(=O)(CCN1CCCCC1)Oc1ccc(Cl)cc1Cl	i	i	i	0.891µM	i	11.9µM
CCOc1ccccc1N1C(=O)CC(Nc2ccc(N3CCOCC3)cc2)C1=O (configuration not stated)	i	i	i	7.1µM	i	i
Cc1nn2c(=O)cc(CSc3ccccc3NC(=O)c3ccccc3)nc2s1	i	i	i	i	i	i
CCOC(=O)c1cc2c(=O)n3cccc(C)c3nc2n(CCCOC)c1=NC(=O)c1cccnc1	i	i	i	i	i	i
O=C1/C(=C\Nc2ccc(Cl)cc2)CCN1c1ncccn1	i	i	i	?	89µM	i
Cc1nc(C(=O)NNC(=O)c2ccccc2)c(C(F)(F)F)o1	i[11.4 µM]	i	i	i[11.4 µM]	44.7µM	i
Cc1cc(C)nc(SCC(=O)Nc2ccc(S(=O)(=O)Nc3ncccn3)cc2)n1	i	i	i	i	12.6µM	i
SMILES	TrxR1 substrate	IDH1 R132H inh	VDR inh	rTrxR1 inhibitor	Sfp PPTase inh	PLK1 PBD inh
CC(C)C[C@@H](C(=O)O)N(Cc1cccc(CN([C@@H](CC(C)C)C(=O)O)S(C)(=O)=O)c1)S(C)(=O)=O	i	i	i	i	i	i
c1cncc(-c2nc(NCc3cccs3)c3ccccc3n2)c1	i	i	i	i	79µM!	i
S=C(c1ccc(OCc2ccccc2)cc1)N1CCCC1	i	i	i	i	i	i
C=CCn1c(SCC(=O)N2CC(=O)Nc3ccccc32)nc2scc(-c3ccccc3)c2c1=O	i	i	i	i	i	12µM
COc1ccc(C)cc1NC(=O)Cn1c(=O)cc(C)c2c(C)nn(C)c21	i	nt	i	i	nt	nt
O=C(CNC(=O)c1cccs1)c1ccc(Br)cc1	i	i	i	i	i	i
O=S(c1ccccc1O)S(=O)c1ccccc1O (configuration not stated)	i	i	35µM	i	nt	0.6µM
Cc1ccc(C(=O)OCC(=O)Nc2ccccc2Cl)c(O)c1	i	i	?	i	i	9.5µM
CC(C)=CCN1CCN(Cc2cccn2-c2ncccn2)CC1CCO (configuration not stated)	i	i	i	i	i	i
O=C(c1cc2nc(-c3ccco3)cc(C(F)(F)F)n2n1)N1CCN(c2ccccn2)CC1	i	i	i	?	i	i
Cc1cc(C)nc(NS(=O)(=O)c2ccc(NC(=O)CSc3ncn[nH]3)cc2)n1	i	i	i	i	i	26.7µM
CN(C)/[N+]([O-])=N\Oc1cc(OC(=O)c2ccc(N)cc2)c([N+](=O)[O-])cc1[N+](=O)[O-]	i	nt	nt	i	nt	nt
CN(CCCNC(=O)C1CCN(S(=O)(=O)c2cccc3nsnc23)CC1)Cc1ccccc1	i	i	i	i	i	i
Nc1c(C(=O)NCc2ccco2)c2nc3ccccc3nc2n1CCc1ccccc1F	i	i	i	?	56.2µM	i
Cc1ccccc1NCC(=O)N/N=C/c1c[nH]c2ccccc12	i	i	i	i	i	29.9µM
